Here are results for 39 compounds from PubChem BioAssay.

The inhibition is the change of the read-out against control, counted positive when it falls.

Molecules are shown by their SMILES. Calls of active or inactive are those of the source.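 The calls were made as follows: active = inhibition above 20% together with a positive visual image hit; inconclusive = visual image hit but inhibition not above 20%; inactive = no visual image hit.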

The experiment is described as follows: inhibitors of TNFa-induced NFkB p65 translocation, primary screen, imaging, HUVEC, MLSMR starter and 10KST1 sets (AID 438).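 Also: compound added about 3h40 before a 20 min TNFalpha stimulation.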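 As to inhibition: signal is the nuclear over cytoplasmic p65 intensity ratio per well.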 Particulars: HUVEC TNFa-induced p65 nuclear translocation; cell count: measured here: nuclei count (cytotoxicity indicator), at 2.08 µM; inhibition: at 2 µM, stronger effect = higher value, 0% TNFa-plus-vehicle, 100% no-TNFa wells.
Regarding `O=C(c1ccccc1F)N1CCC(N2CCCCCC2)CC1`, the cell count is 332 and the inhibition was -3.1% (inactive).

`CCOc1ccc(CCNC(=O)C(O)c2ccccc2)cc1` (stereo not drawn): the cell count was 632 and the inhibition is -0.6% (inactive).

Take `CCN(CC)CCN1C(=O)C(=O)/C(=C(/O)c2ccc(C)cc2)C1c1cccnc1` (stereo not drawn): the cell count is 390 and the inhibition was -0.5% (inactive).

Consider `C=CCOC(=O)C1=C(C)NC(SCC(=O)N(CC)CC)=C(C#N)C1c1ccco1` (stereo not drawn), for which the inhibition was -9.9% (inactive) and the cell count stood at 361.

As to `CCOC(=O)CSc1nc(N)c(C#N)c(-c2ccc(OC)cc2)c1C#N`, the cell count amounted to 475 and the inhibition is 1.6% (inactive).

On to `COc1ccc(OC)c(NC(=O)CSC2=C(C#N)C(c3ccco3)C3=C(CCCC3=O)N2)c1` (stereo not drawn), for which the cell count was found to be 356 and the inhibition was -6.8% (inactive).

As for `CCCOc1ccc(N2C(=O)CC(N(Cc3ccc(S(N)(=O)=O)cc3)C(=O)CC)C2=O)cc1` (stereo not drawn), the cell count turned out to be 441 and the inhibition is -4.6% (inactive).

For `Cc1ccc2[nH]c3c(c2c1)CCCC3C(N)=O` (stereo not drawn), the inhibition is -27.5% (inactive) and the cell count was 548.

In the case of `COc1ccc(C=NCCC2(O)CC(C)N(C)CC2C)cc1` (stereo not drawn), the cell count came out at 340 and the inhibition is -16.4% (inactive).

For `CC(C)(C)C1CCC2(CC1)C(C#N)=C(SCC(=O)Nc1ccccc1)NC(=O)C2C#N` (stereo not drawn), the inhibition is -3.7% (inactive) and the cell count was 390.

In the case of `CC1(C)Cc2c(C#N)c(NCCc3ccccc3)nc(-c3ccco3)c2CO1`, the inhibition was -9.7% (inactive) and the cell count amounted to 585.

Turning to `CCOC(=O)c1cc2cc(OC)ccc2[nH]1`, the inhibition was -5.3% (inactive) and the cell count turned out to be 596.

For the compound `COC(=O)CSC1=C(C#N)C(=O)NC2(CCCCC2)S1`, the inhibition was -10.7% (inactive) and the cell count turned out to be 573.

On to `CCOC(=O)CC1=C(C(=O)OCC)C(c2ccc(OC)c(OC)c2)C(C#N)=C(N)O1` (stereo not drawn), for which the cell count was 471 and the inhibition was -4.3% (inactive).

Consider `COC(=O)c1ccc(OC(=O)c2ccc(OC)c(OC)c2)c(OC)c1`, for which the inhibition is -0.3% (inactive) and the cell count turned out to be 601.

As for `CCOc1ccc(/C(O)=C2/C(=O)C(=O)N(CCN(C)C)C2c2ccccc2)cc1Cl` (stereo not drawn), the cell count was determined as 539 and the inhibition is -10.3% (inactive).

Consider `O=CN1CCN(C(=O)CN2C(=O)c3ccccc3C2=O)CC1`, for which the inhibition is -7.2% (inactive) and the cell count came to 359.

For the compound `CC(C)Oc1ccc(Cc2c(O)nc(NCCCN(C)C)[nH]c2=O)cc1`, the cell count turned out to be 383 and the inhibition was -15.2% (inactive).

With `CC(=O)c1c(C)c2c(n1CCN(C)C)CCCC2`, the cell count came to 518 and the inhibition is -10% (inactive).

`Cc1ccc(C2C(C(=O)c3cc4ccccc4o3)=C(O)C(=O)N2CCCN(C)C)cc1` (stereo not drawn): the inhibition is -4.5% (inactive) and the cell count was 445.

With `COC(=O)c1ccc(=O)n(Cc2ccco2)c1`, the cell count worked out at 300 and the inhibition is -2.7% (inactive).

For `COc1ccc(OC)c(NC(=O)CSc2nnc(-c3ccco3)n2-c2ccc(C(=O)O)cc2)c1`, the cell count turned out to be 494 and the inhibition was -27.8% (inactive).

In the case of `Cn1c(NCCN2CCCCC2)cc(=O)n(C)c1=O`, the inhibition is 4.3% (inactive) and the cell count stood at 625.

With `N#CC1=C(N)NC(SCc2ccc(F)cc2)=C(C#N)C12CCCCC2`, the inhibition was -15.5% (inactive) and the cell count worked out at 614.

Regarding `Cc1nc2oc(C(=O)c3ccc(Br)cc3)c(N)c2c2c1COC(C)(C)C2`, the inhibition is -7.3% (inactive) and the cell count turned out to be 643.

Regarding `Cc1nnc2n(Cc3ccccc3)c(=O)c3c4c(sc3n12)CN(Cc1ccccc1)CC4`, the cell count is 628 and the inhibition was -8.2% (inactive).

Consider `N#CCSc1nc2sc3c(c2c(=O)n1C1CCCCC1)CCCC3`, for which the inhibition is -21.9% (inactive) and the cell count turned out to be 651.

On to `COc1cccc(/C=C2/CN(C)CC3=C2OC(N)=C(C#N)C3c2cccc(OC)c2)c1` (stereo not drawn), for which the inhibition is -0.3% (inactive) and the cell count amounted to 562.

For the compound `Cc1noc(NS(=O)(=O)c2ccc(NC(=O)COc3ccccc3)cc2)c1C`, the inhibition is -10.1% (inactive) and the cell count amounted to 641.

As for `COc1ccccc1-c1nnc2sc(COc3ccccc3)nn12`, the inhibition is -8.1% (inactive) and the cell count came out at 670.

As for `CCc1nnc(NC(=O)CSc2nc(C)c3c(c2C#N)CCCC3)s1`, the cell count is 613 and the inhibition is -13.4% (inactive).

As to `Cn1c(=O)c2c(nc(SCCN3CCCCC3)n2Cc2ccc(Cl)cc2)n(C)c1=O`, the cell count came to 498 and the inhibition is -3.7% (inactive).

Regarding `Cc1ccc(C(=O)C2=C(O)C(=O)N(c3ncccn3)C2c2cccc(Cl)c2)o1` (stereo not drawn), the cell count was found to be 472 and the inhibition is -8.1% (inactive).

In the case of `COC(=O)C1=C(C)OC(N)=C(C#N)C1c1ccc(OC)c(OC)c1OC` (stereo not drawn), the inhibition was -10.3% (inactive) and the cell count stood at 401.

For the compound `O=c1c(-c2ccc3c(c2)OCCO3)c(C(F)(F)F)oc2cc(O)cc(O)c12`, the inhibition is -10.2% (inactive) and the cell count was determined as 534.

`C=CCNc1nc(-c2ccc(O)c(C(N)=O)c2)cs1`: the inhibition is -7.7% (inactive) and the cell count stood at 651.

Consider `C=CCOc1nc2c(c(=O)n(Cc3ccc(Cl)c(Cl)c3)c(=O)n2C)n1C`, for which the cell count amounted to 654 and the inhibition is 0.8% (inactive).

Take `S=c1nc(-c2ccccc2)[nH]n1-c1ccccc1`: the inhibition is -3.4% (inactive) and the cell count came out at 339.

As to `O=C(O)CC(NCc1ccco1)C(=O)OCC1CCCO1` (stereo not drawn), the cell count turned out to be 557 and the inhibition was -3.4% (inactive).
